The values that follow come from PubChem BioAssay.

Assay [1] concerns the target Muscarinic acetylcholine receptor M4 (Homo sapiens) (UniProt P08173). The assay can be described thus: M4-linked GIRK flux change, two-sided – cell-based, HEK293 M4/GIRK, thallium flux, BTC-AM, M4 allosteric agonist project, primary screen (AID 625;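 active = fluorescence slope after compound addition differing from the mean of all tested samples at 99.7% confidence, mostly higher but some lower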;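 note: thallium influx through GIRK channels coupled to M4 in HEK293 cells with BTC-AM dye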). To be noted: at 10 µM, actives lie on both sides.
The nature of assay [2]: inhibitors of TNFa-induced NFkB p65 translocation, primary screen, imaging, HUVEC, MLSMR starter and 10KST1 sets (AID 438;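 active = inhibition above 20% together with a positive visual image hit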;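 note: compound added about 3h40 before a 20 min TNFalpha stimulation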;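 for inhibition: signal is the nuclear over cytoplasmic p65 intensity ratio per well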). The conditions noted are these: HUVEC TNFa-induced p65 nuclear translocation; cell count: measured here: nuclei count (cytotoxicity indicator), at 2.08 µM; inhibition: at 2 µM, stronger effect = higher value, 0% TNFa-plus-vehicle, 100% no-TNFa wells.
A short description of assay [3]: reduction of polyQ htt aggregates in cells – imaging, exon1htt(103Q)mCFP cells, high-content imaging, primary screen (AID 483;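 active = visual image review flags a hit and inhibition of aggregation exceeds 20%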;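 note: compound exposure lasted 3 days before fixation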;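 for nuclei count: percent of the per-plate median nuclei count of sample wells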). To be noted: exon1htt(103Q)mCFP cell line, aggregate imaging, at 2 µM; inhibition of aggregation: stronger effect = higher value; nuclei count: measured here: cell count, toxicity.
Assay [4] is described as follows: endothelial E-selectin expression blockers – imaging, HUVEC, immunofluorescence, MLSMR starter and 10KST1 sets, primary screen (AID 487;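 active = visually confirmed hit in the image check and inhibition above 20%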;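 for inhibition: signal is fraction of cell area covered by stained E-selectin grains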;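 for nuclei count: 100% = median nuclei count of all wells on the same plate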). To be noted: HUVEC TNFalpha-induced E-selectin immunofluorescence imaging, at 2 µM; inhibition: stronger effect = higher value; nuclei count: measured here: cell number, toxicity.
Assay [5] is described as follows: Primary imaging screen for DUSP6 inhibitors that restore phospho-Erk in transfected HeLa cells, chemical complementation (AID 609;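 active = compounds giving at least 50% inhibition in the cell-based MKP-3 phosphatase rescue imaging test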;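 for inhibition: phospho-Erk level distribution per well compared with pooled transfected vehicle control wells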). To be noted: HeLa MKP-3 transfected, phospho-Erk imaging KS statistic, at 10 µM, cells stimulated with TPA for 15 min.
The target in assay [6] is Dual specificity protein phosphatase 6 (Homo sapiens) (UniProt Q16828). Described as above. To be noted: HeLa MKP-3 transfected, phospho-Erk imaging KS statistic; at 10 µM; stronger effect = higher value; cells stimulated with TPA for 15 min.
Assay [7] has as its target Voltage-gated potassium channel subunit beta-2 (Rattus norvegicus) (UniProt P62483). In words: inhibitors of rat Kvbeta2 reductase activity – biochemical, NADPH fluorescence, primary screen (AID 622;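 active = fluorescence slope higher than the sample average by over 3 SD, cut at about -0.22 in these data, passing the limit was not always enough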;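 note: slope of raw intensity against log time taken from 70 to 1610 s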). To be noted: recombinant KvBeta, 4-cyanobenzaldehyde reduction, at 10 µM, stronger effect = higher value.
Assay [8] shares this target. In words: enhancers of rat Kvbeta2 NADPH turnover – biochemical, NADPH fluorescence, primary screen (AID 623;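 active = NADPH fluorescence slope more negative than the mean of all samples by about 3 SD, 99.7% confidence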;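 note: fluorescence intensity change per second fitted from 20 to 320 s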). To be noted: Recombinant KvBeta, NADPH fluorescence decrease slope, 10 min; at 10 µM; stronger effect = lower value.
Assay [9] concerns the target Alpha-2C adrenergic receptor (Homo sapiens) (UniProt P18825). The assay can be described thus: compounds altering alpha2C-coupled GIRK flux – cell-based, HEK293 alpha2C/GIRK1/2, thallium flux, primary screen (AID 624;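 active = fluorescence slope after compound addition differing from the mean of all screened samples at 99.7% confidence, in either direction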;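 note: slope of fluorescence ratio to pre-addition baseline per second over 15 to 24 s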). The conditions noted are these: thallium flux BTC fluorescence, at 10 µM, actives lie on both sides.
Assay [10] in a line: inhibitors of larval lipid processing in zebrafish, primary screen, whole organism, PED6 fluorescence, gall bladder and intestine (AID 686;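 active = a full or partial loss of lipid-probe fluorescence in the fish gall bladder, intestine or both, judged by eye; inactive = no fluorescence loss, or compound toxic to the fish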;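 note: larvae 5 to 7 days old with five fish per well; signal comes from phospholipase A2 cleavage of quenched PED6 carried via bile; overnight exposure to compound and PED6 before scoring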). To be noted: Zebrafish larvae PED6 lipid processing, fluorescence scoring; screened at 20 µM (by protocol).
A short description of assay [11]: loss of swimming-algae plug formation – whole organism, Chlamydomonas reinhardtii, WT vs cilia-less mutant, absorbance, 96-well, primary screen (AID 463189).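 Note: 0% = wild type cc124 cells in DMSO and 100% = ciliumless bld1 mutant cells.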 To be noted: Chlamydomonas reinhardtii gravitaxis, OD600 absorbance, 2 days; at 10 µM; stronger effect = higher value.
Assay [12] in a line: blockers of RIG-like receptor reporter activation – cell-based, Sendai virus stimulus, luciferase, 10K MLSCN set, TLR/RLR signaling modifier project, primary screen (AID 602276;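 active = inhibition at or above 50% at 10 µM; inactive = inhibition below 50%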;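 note: firefly luciferase from ISG56 promoter only with Renilla not read in this screen; 0% = Sendai virus plus DMSO and 100% = medium plus DMSO without virus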). To be noted: HEK293 RL24 IRF3 luciferase reporter, at 10 µM, stronger effect = higher value.
A short description of assay [13]: TLR3 IRF3 reporter activation blockers – cell-based, poly I:C stimulus, luciferase, 10K MLSCN set, primary screen (AID 602277;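 active = inhibition of the reporter signal at or above 50%; inactive = inhibition below 50%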). To be noted: HEK293-TLR3 RL24 IRF3 luciferase reporter, at 10 µM, stronger effect = higher value. (A reporter such as luciferase makes a cellular process visible.)
[14] abbreviates: measured here: cell density z-score.
[15] abbreviates: measured here: nuclear c-Myc green intensity z-score.
The mark [16] stands for this setting: measured here: nuclear pErk red intensity z-score, stronger effect = higher value.

“And” between values parts separate entries of the source, which are not always exact repeats. Identical values can stand only once. The source made the active and inactive calls.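 Rule for the calls, unless noted: active = inhibition at or above 50% relative to wild type and mutant plate controls; inactive = inhibition below 50%.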

Sequence of Muscarinic acetylcholine receptor M4 (Homo sapiens) (P08173 whole entry, looked up): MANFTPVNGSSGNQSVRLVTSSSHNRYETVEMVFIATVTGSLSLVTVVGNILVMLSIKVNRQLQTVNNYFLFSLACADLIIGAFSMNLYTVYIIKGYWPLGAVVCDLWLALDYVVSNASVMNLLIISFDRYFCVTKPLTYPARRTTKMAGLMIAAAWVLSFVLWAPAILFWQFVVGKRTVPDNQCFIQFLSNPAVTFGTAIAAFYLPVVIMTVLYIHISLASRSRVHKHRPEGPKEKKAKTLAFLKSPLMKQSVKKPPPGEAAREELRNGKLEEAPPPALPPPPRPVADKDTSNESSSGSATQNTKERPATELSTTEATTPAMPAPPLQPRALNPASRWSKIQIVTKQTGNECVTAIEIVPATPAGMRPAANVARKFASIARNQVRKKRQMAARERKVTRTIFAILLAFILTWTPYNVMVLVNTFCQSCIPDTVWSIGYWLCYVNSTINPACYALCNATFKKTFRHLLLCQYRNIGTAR
Sequence of Dual specificity protein phosphatase 6 (Homo sapiens) (Q16828 whole entry, looked up): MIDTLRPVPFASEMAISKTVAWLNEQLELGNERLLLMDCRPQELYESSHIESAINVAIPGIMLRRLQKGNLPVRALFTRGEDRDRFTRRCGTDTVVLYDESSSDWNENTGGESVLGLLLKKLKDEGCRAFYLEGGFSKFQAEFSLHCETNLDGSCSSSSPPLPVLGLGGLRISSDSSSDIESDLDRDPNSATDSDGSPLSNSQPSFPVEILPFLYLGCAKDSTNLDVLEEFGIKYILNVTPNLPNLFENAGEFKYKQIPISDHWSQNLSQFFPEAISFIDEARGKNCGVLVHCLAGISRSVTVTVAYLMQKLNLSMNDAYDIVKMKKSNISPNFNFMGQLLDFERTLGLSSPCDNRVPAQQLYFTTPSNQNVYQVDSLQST
Sequence of Voltage-gated potassium channel subunit beta-2 (Rattus norvegicus) (P62483 whole entry, looked up): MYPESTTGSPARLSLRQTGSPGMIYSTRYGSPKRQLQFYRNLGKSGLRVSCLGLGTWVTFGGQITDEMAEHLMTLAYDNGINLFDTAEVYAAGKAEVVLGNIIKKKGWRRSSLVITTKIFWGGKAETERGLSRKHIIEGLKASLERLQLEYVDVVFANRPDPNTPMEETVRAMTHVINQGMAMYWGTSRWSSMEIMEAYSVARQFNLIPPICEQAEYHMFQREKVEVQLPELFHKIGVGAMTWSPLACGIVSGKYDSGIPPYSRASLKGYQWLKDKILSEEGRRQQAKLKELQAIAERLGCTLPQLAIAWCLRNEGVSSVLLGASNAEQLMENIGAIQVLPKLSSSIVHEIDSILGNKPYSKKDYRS
Sequence of Alpha-2C adrenergic receptor (Homo sapiens) (P18825 whole entry, looked up): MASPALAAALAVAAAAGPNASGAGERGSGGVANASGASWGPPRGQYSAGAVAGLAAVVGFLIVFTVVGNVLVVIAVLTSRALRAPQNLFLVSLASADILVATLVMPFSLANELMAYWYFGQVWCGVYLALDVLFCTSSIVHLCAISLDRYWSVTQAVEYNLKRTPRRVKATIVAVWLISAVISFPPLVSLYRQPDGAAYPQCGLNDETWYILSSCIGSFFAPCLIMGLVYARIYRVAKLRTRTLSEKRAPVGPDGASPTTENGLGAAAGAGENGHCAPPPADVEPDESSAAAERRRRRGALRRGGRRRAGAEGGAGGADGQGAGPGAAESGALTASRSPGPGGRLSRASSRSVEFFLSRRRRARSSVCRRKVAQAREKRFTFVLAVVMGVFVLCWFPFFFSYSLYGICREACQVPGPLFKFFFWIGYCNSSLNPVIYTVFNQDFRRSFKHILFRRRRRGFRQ

For `Cc1cccc(N(CC(O)CN(C)C)S(=O)(=O)c2ccccc2)c1` (stereo unspecified), in assay [1], the fluorescence slope is 0.00446 (inactive).

Turning to `CN1c2ccccc2-c2nc3ccccc3n2C1c1ccco1` (stereo unspecified), the fluorescence slope in assay [1] was 0.00492 (inactive).

In the case of `CCOC(=O)c1[nH]c2cc(OC)c(OC)cc2c1NC(=O)C(C)N1CCN(Cc2ccccc2)CC1` (stereo unspecified), the cell count in assay [2] was found to be 541. Moreover, the inhibition (commonly the relative decrease from the control value, in per cent) is -4.7% (inactive) in [2]; -11.1% (inactive) in [4]; 13.9% (inactive) in [6]; 19.7% (inactive) in [11]; -0.312% (inactive) in [12]; 3.3% (inactive) in assay [13]. Moreover, the inhibition of aggregation in [3] was 10.2% (inactive). Moreover, the nuclei count in assay [3] amounted to 106%; in assay [4] it was 140%. For the same compound, the values for the z-score in assay [5] (setting [14]), in assay [5] (setting [15]) and in [5] (setting [16]) were 0.355, -0.877 and -1.74, respectively. The values for the fluorescence slope in assay [7] and in assay [1] were -0.0434 (active) and 0.00565 (inactive), respectively. In addition, the NADPH fluorescence slope in assay [8] is 2.3e-06 (inactive). The slope in assay [9] was 0.00443 (inactive). In addition, the result in [10] was inactive.

With `COCCNC(=O)c1c(N)n(/N=C/c2cccs2)c2nc3ccccc3nc12`, in assay [2], the cell count was 516. Besides, the inhibition in [2] was 7.2% (inactive); in [4], -36.6% (inactive); in [6] it was 1.75% (inactive); in assay [11], 17.7% (inactive); in assay [12] it was 5.03% (inactive); in assay [13], -26.9% (inactive). In assay [3], the inhibition of aggregation is -25.1% (inactive). For the same compound, the nuclei count turned out to be 108% in assay [3] and 107% in assay [4]. Also, the values for the z-score in [5] (setting [14]), in assay [5] (setting [15]) and in [5] (setting [16]) were 0.126, 0.305 and -0.729, respectively. Also, the fluorescence slope in assay [7] was -0.287 (inactive). Besides, the NADPH fluorescence slope in assay [8] is -9.2e-05 (inactive). Also, in [9], the slope is 0.00574 (inactive).

In the case of `CCCn1c(=O)c2[nH]c(C3CCCC3)nc2n(CCC)c1=O`, the cell count in assay [2] worked out at 503. The inhibition in [2] was -3.1% (inactive); in assay [4], -83.5% (inactive); in [6], 3.59% (inactive); in assay [11] it was 4.71% (inactive) and -9.34% (inactive); in assay [12], 14.1% (inactive); in assay [13], 38.5% (inactive). Also, the inhibition of aggregation in assay [3] is 26% (inactive). The figures for the nuclei count in assay [3] and in [4] were 92.4% and 117%, respectively. For the same compound, the results for the z-score in assay [5] (setting [14]), in [5] (setting [15]) and in assay [5] (setting [16]) were 0.276, -0.431 and -1.23, respectively. In addition, the fluorescence slope in [7] is -0.432 (inactive). In addition, the NADPH fluorescence slope in assay [8] was -7.8e-05 (inactive). In addition, the slope in assay [9] was 0.00398 (inactive).

For the compound `NC(N)=NC(=O)c1nc(Cl)c(N)nc1N`, in [2], the cell count is 517. Further, the inhibition is -4.2% (inactive) in assay [2]; -76.7% (inactive) in assay [4]; 30.1% (inactive) in [6]; 4.19% (inactive) and 21.2% (inactive) in assay [11]; 15.9% (inactive) in assay [12]; 42% (inactive) in [13]. In addition, in assay [3], the inhibition of aggregation was -1.5% (inactive). Further, the results for the nuclei count in [3] and in [4] were 103% and 114%, respectively. Besides, the z-score in [5] (setting [14]) was 2.22; in assay [5] (setting [15]) it was -1.45; in assay [5] (setting [16]) it was -1.51. Further, the fluorescence slope in [7] is -0.443 (inactive). Moreover, the NADPH fluorescence slope in assay [8] is -7.2e-05 (inactive). For the same compound, the slope in assay [9] is 0.00564 (inactive).

For `O=C1C2CC=C(Cl)CC2C(=O)N1CNc1ccccn1` (stereo unspecified), in assay [2], the cell count came to 549. In addition, the inhibition in assay [2] was -1.9% (inactive); in assay [4], -24.7% (inactive); in assay [6], 1.98% (inactive); in [11], -11.9% (inactive); in assay [12] it was 11.3% (inactive); in assay [13] it was 18.2% (inactive). Moreover, in assay [3], the inhibition of aggregation was 21.8% (inactive). The nuclei count worked out at 86.4% in assay [3] and 118% in assay [4]. Besides, the figures for the z-score in assay [5] (setting [14]), in assay [5] (setting [15]) and in assay [5] (setting [16]) were -0.409, 1.18 and -0.807, respectively. The fluorescence slope was -0.446 (inactive) in [7] and 0.00609 (inactive) in assay [1]. Further, the NADPH fluorescence slope in [8] is -1.4e-05 (inactive). For the same compound, the slope in assay [9] was 0.00475 (inactive). The outcome in assay [10] was inactive.
